# Data taken from the supplement of paper PMC6555819.
# Tests used:
# Assay in all cases: PBM binding z-score (relative to random genomic background probes); higher = stronger binding; sequences stand for … in GC…GCGATTGACAGCGTAGAATGAAGG
# [1] = system: PPARg:RXRa DBDmut IVT, anti-RXR (DBD mutation: RXRa K156A/R161A, NR concentration 270 nM, RXRa partner concentration 90 nM)
# In short: (§1)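 Scanned fluorescence from custom Agilent 4×180K protein-binding microarrays was regression-normalized. Binding z-scores use random background probes as reference. Ligand-free nuclear receptor dimers were incubated on the arrays for 1 h and detected with antibodies against each partner (one per run).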
# [2] = system: PPARg:RXRa IVT, anti-PPARg (NR concentration 270 nM, RXRa partner concentration 90 nM)
# In short: as §1
# [3] = system: PPARg DBDmut:RXRa IVT, anti-PPARg (DBD mutation: PPARg1 K132A/R137A, NR concentration 270 nM, RXRa partner concentration 90 nM)
# In short: as §1
# [4] = system: PPARg DBDmut IVT, anti-PPARg (DBD mutation: PPARg1 K132A/R137A, NR concentration 270 nM)
# In short: as §1
# [5] = system: PPARg homodimer (NR concentration 180 nM)
# In short: as §1
# [6] = system: PXR:RXRa (NR concentration 270 nM, RXRa partner concentration 90 nM)
# In short: as §1
# [7] = system: PXR homodimer (NR concentration 270 nM)
# In short: as §1
# [8] = system: RARa:RXR (NR concentration 270 nM, RXRa partner concentration 90 nM)
# In short: as §1
# [9] = system: RARa homodimer (NR concentration 270 nM)
# In short: as §1
# [10] = system: RARb:RXRa (NR concentration 270 nM, RXRa partner concentration 90 nM)
# In short: as §1
Sequence,PBM binding z-score [1],PBM binding z-score [2],PBM binding z-score [3],PBM binding z-score [4],PBM binding z-score [5],PBM binding z-score [6],PBM binding z-score [7],PBM binding z-score [8],PBM binding z-score [9],PBM binding z-score [10]
CAAACTAGGACACGAAAGGTCAAAGTCGAATGAC,6.64,6.94,2.48,3.31,4.51,5.64,1.78,6.19,3.15,4.52
GCTCGGAGGACAAGGTGAGAGCTTTGTCCGTAGA,-0.575,0.359,-0.51,-0.882,-0.374,-0.472,-0.908,-0.166,-1.13,1.52
GGAACGAGGGCATTCGAGTTGAAAGCATGGCGAT,2.58,2.01,-0.14,-0.111,0.301,3.96,1.15,1.18,-0.521,1.71
AGCTCTAGGTAAGACTCAGTTCAGTGAAGAACGC,2.37,0.56,-0.869,0.622,-0.0493,0.744,0.904,-0.0214,-0.00994,-0.0595
CCTATAAGTTGACCATAAGGGCAACCGAAGCTCG,0.357,0.771,0.17,-0.0168,1.61,0.964,0.7,1.23,1.27,1.8
TCATATAGGTAATTCAGGTGAAAGTCGGCATCTA,4.31,3.55,1.64,1.6,1.41,0.703,0.443,1.34,1.6,0.546
CGAACTAGCTCAGAACAGGACAGTGAAGGATGAT,-0.0249,-0.714,-0.195,0.0741,-0.71,-0.669,0.0442,-0.393,0.354,-0.236
TAGCCTAGGTTATTCAGGGGCCAGTATAGAAAGC,0.707,0.703,0.674,-0.312,-0.0619,0.0716,-0.463,0.719,-0.306,1.13
TCATGTAGATCAACAGGAGGTTAAGAAAGATCGA,1.44,0.504,0.449,0.653,-0.00792,0.814,-0.17,1.3,0.399,0.499
GTACGAAGGTGAATAGGTCGTTGATGAGTAGGCG,1.5,2.19,-0.159,-0.129,0.859,0.754,-0.215,1.75,0.356,2.01
GCATATAGGTAATACAGGGTGAAAGTCCGATTGT,4.15,3.22,1.15,0.404,1.08,0.411,0.164,1.35,0.52,0.281
ATCGAAAGGTCGTGAGGTGAGCATACAGAAAGGC,0.297,2.79,1.33,0.333,0.137,2.77,0.261,3.85,0.316,3.89
